# Tau fibril FP: qHTS for Inhibitors of Tau Fibril Formation, Fluorescence Polarization; Microtubule-associated protein tau (Homo sapiens), P10636; actives 0.39% (n = 280,000); Potency, µM (titrated, usually from 57.7 µM), inactives show top-dose activity, negative = inhibition, most hits filed as inhibitors; K18 P301L tau heparin fibrillization, Alexa594 FP, 6 h; active means well fitted curve in the direction sought with a large enough effect; inconclusive means small, poorly fitted or top-dose-only effect, or another doubt; inactive means no such curve, though single readings can be large; an effect the other way counts as inactive or inconclusive; further: nearly all actives have a fitted effect of over 55% in size
# Target sequence (P10636 561-689 P618L limits assumed): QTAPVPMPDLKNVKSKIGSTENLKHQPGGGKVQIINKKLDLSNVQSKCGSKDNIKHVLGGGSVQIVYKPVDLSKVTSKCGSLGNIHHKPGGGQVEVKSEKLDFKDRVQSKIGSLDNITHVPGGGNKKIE
#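 Compound effects on tau fibrillization are measured by Alexa 594 fluorescence polarization (ex 555, em 632 nm). K18 P301L tau is used at 15 uM with 0.24 uM labeled tracer, and 20 uM heparin induces aggregation over 6 hr at 37 C.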
# Tau fluor cs: Counterscreen qHTS for Inhibitors of Tau Fibril Formation, Fluorescence Polarization. Potency, µM (titrated, usually from 57.7 µM), inactives show top-dose activity change, negative = decrease. tau K18 P301L Alexa594 fluorescence, heparin fibrillization. actives 0.93% (n = 280,000); active means well fitted curve in the direction sought with a large enough effect; inconclusive means small, poorly fitted or top-dose-only effect, or another doubt; inactive means no such curve, though single readings can be large; an effect the other way counts as inactive or inconclusive; further: nearly all actives have a fitted effect of over 55% in size
#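 Human tau K18 P301L (15 uM unlabeled, 0.24 uM Alexa 594-labeled) in 100 mM sodium acetate pH 7 with 20 uM heparin, 6 hr at 37 C. ThT 30 uM added, 1 hr ambient; Alexa 594 FP and total fluorescence read at 555/632 nm.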
# Tau ThT inhib: qHTS for Inhibitors of Tau Fibril Formation, Thioflavin T Binding; Microtubule-associated protein tau (Homo sapiens), P10636; recombinant tau K18 P301L (four-repeat tau fragment), heparin-induced fibrillization, ThT fluorescence; Potency, µM (series often up to 57.4 µM), for inactives: top-dose activity, negative = inhibition, hits mostly inhibitors; actives 2.1% (n = 270,000); AID 1460, 2008; active means well fitted curve in the direction sought with a large enough effect; inconclusive means small, poorly fitted or top-dose-only effect, or another doubt; inactive means no such curve, though single readings can be large; an effect the other way counts as inactive or inconclusive; further: nearly all actives have a fitted effect of over 55% in size
#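 Recombinant human tau K18 fragment […] carrying P301L, 15 uM unlabeled plus 0.24 uM Alexa 594-labeled, was fibrillized with 20 uM heparin in 100 mM sodium acetate pH 7 for 6 hr at 37 C; 30 uM ThT fluorescence read after 1 hr.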
# HPGD block: qHTS Assay for Inhibitors of HPGD (15-Hydroxyprostaglandin Dehydrogenase) | actives 4.3% (n = 150,000) | AID 894, 2007 | Potency, µM, inactives show at the highest dose activity change, negative = inhibition, hits mostly inhibitors | purified HPGD, NADH fluorescence kinetic, PGE2 substrate | 15-hydroxyprostaglandin dehydrogenase [NAD(+)] (Homo sapiens), P15428
#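 20 nM HPGD preincubated 15 min at room temperature with compound in 50 mM Tris-HCl pH 8, 0.01% Tween 20. Started with 1 mM NAD+ and 30 uM prostaglandin E2; NADH fluorescence (360/450 nm) read 5 times over 30-s intervals, last minus first.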
# ALDH1A1 inh: qHTS Assay for Inhibitors of Aldehyde Dehydrogenase 1 (ALDH1A1) | Purified ALDH1A1, NADH fluorescence, propionaldehyde substrate | Potency, µM (titrated, usually from 75.3 µM), for inactives: top-dose activity, negative = inhibition, usual class: inhibitors | actives 7.3% (n = 220,000) | AID 1030, 2008;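 further: plate controls were no enzyme wells and a reference inhibitor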
# KDM4E inh: qHTS Assay for Inhibitors of Human Jumonji Domain Containing 2E (JMJD2E); Lysine-specific demethylase 4E (Homo sapiens), B2RXH2; JMJD2E catalytic domain, FDH-coupled NADH fluorescence (FDH is formaldehyde dehydrogenase); Potency, µM (titrated, usually from 57.1 µM), for inactives: at the highest dose activity change, negative = inhibition, usual class: inhibitors; actives 1.6% (n = 230,000); AID 2147, 2009;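 further: 0% = wells with enzyme and -100% = buffer wells without enzyme; nearly all actives have a fitted effect of over 50% in size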
# Target sequence (B2RXH2 1-337 limits assumed): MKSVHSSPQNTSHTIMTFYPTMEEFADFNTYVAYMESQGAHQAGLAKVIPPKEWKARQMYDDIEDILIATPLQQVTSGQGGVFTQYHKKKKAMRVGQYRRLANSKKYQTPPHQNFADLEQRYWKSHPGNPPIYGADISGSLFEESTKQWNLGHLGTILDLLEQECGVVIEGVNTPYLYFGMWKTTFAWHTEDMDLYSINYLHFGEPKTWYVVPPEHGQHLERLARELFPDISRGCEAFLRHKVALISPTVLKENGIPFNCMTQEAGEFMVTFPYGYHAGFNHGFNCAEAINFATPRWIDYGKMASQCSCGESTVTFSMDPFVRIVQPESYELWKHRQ
# * hit, by the source's call; ? = inconclusive; . = no result given; [ ] = dose if it differs, or a comment. Shown are actives, neighbours in structure and some others; about 9.9% of the full set was active somewhere. Unless noted, the call rests on the fitted dose curve; in most records, active means well fitted inhibition curve with a large enough effect (not every such curve was filed as active); inconclusive means small, poorly fitted or top-dose-only effect, or another doubt; inactive means no such curve, though single readings can be large or run the other way. Unless noted, on the % scale 0 is the no-effect control and ±100 the full control effect; potency means the concentration at half of the fitted maximal effect.
SMILES,Tau fibril FP,Tau fluor cs,Tau ThT inhib,HPGD block,ALDH1A1 inh,KDM4E inh
Cc1ccc(-n2nnc3c(=O)n(Cc4cccc(C)c4)cnc32)cc1,2%,-6%,7%,4µM*,4%,-2%
COCCCNC(=O)NC(=O)c1ccccc1,12%,6%,2%,1%,-7%,5%
CN1CCc2c(sc3nc(NN)n(Cc4ccccc4)c(=O)c23)C1,-13%,?,16µM*,.,32µM*,?
CCOc1ccc(CNC(=O)c2ccc3c(c2)c(C)c(C)n3Cc2ccc(Cl)cc2)cc1,6%,-11%,3%,.,.,.
CCOC(=O)C1CCN(c2c(C(=O)c3ccccc3)cnc3ccc(Cl)cc23)CC1,-4%,0%,-6%,.,4.5µM*,-6%
N[C@@H](Cc1ccc(O)c(O)c1)C(=O)O,.,.,.,-17%,-5%[20.9 µM],13µM*
Cc1ccc(Cl)c(OC(=O)Cn2cnc3c2c(=O)n(C)c(=O)n3C)c1,-6%,-14%,?,.,-2%,6%
O=C(Oc1cc(-c2ccccc2)no1)c1ccc(Cl)cc1,1%,-15%,-24%,-9%,11%,4%
Cc1c(Cl)cccc1NC(=S)NCc1ccccc1Cl,3%,6%,2%,22µM*,9%,4%
Cc1ccc2[nH]c(=O)c(CN(Cc3ccc4c(c3)OCO4)Cc3nnnn3Cc3ccco3)cc2c1,1%,-15%,4%,-6%,25µM*,?
O=C1C2ON(c3ccccc3)C(c3ccccc3F)C2C(=O)N1c1ccccc1 (stereo unspecified),4%,1%,4%,-14%,-9%,-1%
Cc1nnc(NC(=O)c2nc(S(=O)(=O)Cc3ccccc3)ncc2Cl)s1,?,-27%,?,.,.,.
COc1ccc(N2CCN(CCNC(=O)Nc3ccc(Cl)cc3)CC2)cc1,16%,-21%,-15%,-14%,8%,2%
O=c1c2cc(Cl)ccc2[nH]c(=S)n1Cc1cccs1,-8%,-25%,14%,-7%,?,-4%
O=C(NC(=S)Nc1ccc2c(c1)C(=O)c1ccccc1C2=O)c1ccc(F)cc1,6%,?,?,-15%,11µM*,9%
C/C(=C\C(=O)c1ccncc1)Nc1ccccc1O,-1%,-15%,?,14µM*,2%,-11%
CCOC(=O)c1sc(NC(=O)c2cc(-c3ccccc3)nc3ccccc23)c(C#N)c1C,-1%,?,?,16µM*,3.2µM*,-8%
O=C(c1cc2ccccc2oc1=O)N(Cc1ccco1)Cc1cccs1,-14%,-8%,-13%,-4%,?,-2%
Cc1ccc2c(c1)c1c(c(=O)n(-c3ccccc3)c(=O)n1CC(=O)N1CCCC1)n2C,1%,7%,3%,.,.,.
Cc1[nH]c2ccccc2c1C(=O)COC(=O)Cn1cnc2ccccc21,-1%,-10%,-4%,.,?,1%
Cc1ccccc1C(=O)Nc1ccc(N2CCCC2)cc1,3%,?,?,.,?,-8%
COc1ccc(C(=O)NNc2ncnc3c2cnn3-c2ccc(C)c(Cl)c2)cc1,-8%,7%,4%,.,.,.
COc1ccc(CC(=O)NC2CCN(Cc3nnnn3C(C)(C)C)CC2)cc1OC,-7%,-12%,-13%,-6%,25µM*,-1%
O=C(N/C(=C/c1cn(-c2ccccc2)nc1-c1ccccc1)C(=O)N1CCOCC1)c1ccc(Cl)cc1Cl,4%,6%,10%,-12%,16µM*,11%
COc1ccc2cc(CN(Cc3cccs3)Cc3nnnn3Cc3ccccc3)c(=O)[nH]c2c1,4%,?,-14%,-27%,2µM*,?
SMILES,Tau fibril FP,Tau fluor cs,Tau ThT inhib,HPGD block,ALDH1A1 inh,KDM4E inh
Cc1cc(C)n(-c2nc3ccccc3nc2N2CCN(C(=O)c3ccccc3)CC2)n1,1%,-3%,-5%,0%,13µM*,-2%
CC(=O)Nc1c([N+](=O)[O-])cc2[nH]c(=O)[nH]c2c1[N+](=O)[O-],-2%,-19%,?,.,2%,25µM*
O=C(O)CCc1c2ccc(=O)c(O)c-2oc2c(O)c(O)ccc12,.,.,.,2.8µM*,?,.
Cc1ccccc1NC(=O)CN1C(=O)C2C3CC(C(Br)C3Br)C2C1=O (stereo unspecified),?,-23%,-3%,14µM*,10µM*,-5%
O=S1(=O)C=C(Oc2ccc(F)cc2)c2ccccc21,6%,-7%,-4%,-15%,?,-5%
CCOC(=O)c1c(C)[nH]c(CCC(=O)NCc2ccc(N(C)C)cc2)c1C,5%,-5%,-10%,.,.,.
COc1ccccc1N1CCN(C(=O)Cc2cccs2)CC1,-2%,-14%,-16%,-15%,-1%,0%
CCOC(=O)/C=C/C(=O)Nc1ccccc1C(=O)NC1CCCCC1,0%,-4%,-15%,-3%,7%,0%
Cc1cc(C)c(NC(=O)COC(=O)CCc2ccc(S(=O)(=O)N3CCCCC3)cc2)c(C)c1,-6%,-10%,-9%,.,-9%,4%
COc1ccc2nc3cc(Cl)ccc3c(Nc3cc(C(C)C)c(O)cc3C)c2c1,?,7.1µM*[quencher],5µM*,.,.,?
O=C(CCN1CCc2ccccc2C(c2ccccc2)C1)c1ccc2c(c1)OCCO2 (stereo unspecified),?,4%,-14%,-17%,0.14µM*,0%
N[C@@H](Cn1ccc(=O)n(Cc2ccccc2C(=O)O)c1=O)C(=O)O,0%,-3%,-5%,-14%,-4%,4%
COc1ccc(OC)c(N(CC(=O)Nc2ccc3c(c2)OCO3)S(=O)(=O)c2ccccc2)c1,?,?,-21%,32µM*,-6%,-1%
Cc1ccc(O)c(C=Nc2cc(C)ccc2O)c1,-3%,-10%,?,-16%,-4%,20µM*
CCOC(=O)C(NC(C)=O)(Nc1ccc(S(=O)(=O)Nc2cc(C)on2)cc1)C(F)(F)F (stereo unspecified),-2%,-4%,-16%,-2%,18%,4%
CCN(CC)c1ccc(/C=N\NC(N)=O)cc1,12%,-8%,?,?,?,?
O=c1c([N+](=O)[O-])c(N2CCCCCC2)c2ccccc2n1-c1ccccc1,-2%,-4%,-4%,-4%,2%,5%
Cc1cnc(NC(=O)c2cc3c(C)nn(-c4ccccc4)c3s2)s1,?,?,-13%,?,?,?
O=C(CN1C(=O)CCSc2ccc(S(=O)(=O)N3CCCC3)cc21)Nc1ccccc1,-7%,-13%,-4%,.,.,.

# Screens deposited in PubChem by National Center for Advancing Translational Sciences (NCATS).
